High-throughput results: PubChem, University of Pittsburgh Molecular Library Screening Center
The full list was thinned out, with hits kept by preference.
HIV RNase H inh-1 = HIV-1 RT RNase H inhibitors, primary screen, biochemical, fluorescence; hit rate 1.9% among 65,000; inhibition, % at 10 µM; RT-RNase H RNA/DNA duplex cleavage; Gag-Pol polyprotein (Human immunodeficiency virus type 1 group M subtype B (isolate …; in the data active means inhibition above about 50%
HIV RNase H inh-2 = HIV-1 RT RNase H inhibitors, retest, confirmation, biochemical; shares compounds with HIV RNase H inh-1; Recombinant RT RNase H, fluorescent RNA/DNA duplex cleavage; inhibition, % at 10 µM; hit rate 39% among 1,000; in the data active means inhibition above about 48%; inconclusive means no clear call, values can overlap the other calls
Each line names hits and unclear results; the compound was inactive in the other large screens (follow-up assays come after a bar, where shown).

Cc1cc(C)nc(SCC(=O)N2CCCCC2)n1	none
CCn1c(-c2ccsc2)nc2c1c(=O)[nH]c(=O)n2Cc1ccccc1	none
CCOC(=O)c1sc2nc(NC(=O)c3cccs3)sc2c1C	none
COc1cccc(C(=O)Nc2ccc(-c3nc4ccccc4o3)c(O)c2)c1	HIV RNase H inh-1 66 | HIV RNase H inh-2 inactive
CC1(C)CC2(CCO1)CNC(=O)O2 (stereo not given)	none
COc1ccc(C2c3c(oc4ccc(Cl)cc4c3=O)C(=O)N2Cc2ccco2)cc1OC (stereo not given)	HIV RNase H inh-1 93.9 | HIV RNase H inh-2 59.9
CCOC(=O)CSc1nc2cc(C(=O)N3CCC(C(N)=O)CC3)ccc2c(=O)n1-c1ccccc1	none
CCNC(=O)CN(Cc1ccccc1)S(=O)(=O)c1ccccc1	none
Cc1ccccc1S(=O)(=O)Nc1nc2ccccc2nc1N1CCOCC1	none
COc1ccc(Cl)cc1-n1c(=S)sc2c(=O)[nH]c(SCC(=O)NCC3CCCO3)nc21 (stereo not given)	none
COc1ccc(Br)cc1/C=c1\sc2nc(-c3ccco3)nn2c1=O	HIV RNase H inh-1 73 | HIV RNase H inh-2 inconclusive
CSc1nnc(NC(=O)c2cc3ccccc3oc2=O)s1	none
CCN1CCN(C(=O)CN(c2ccccc2C)S(C)(=O)=O)CC1	none
COc1ccc2c(C)nc(Nc3nc(C)cc(=O)[nH]3)nc2c1	none
CCOC(=O)N1CCN(C(=O)c2cnn3c(C(F)F)cc(-c4ccc(C)cc4)nc23)CC1	none
Nn1c(SCC(=O)NC2CCCCC2)nnc1-c1ccc(Cl)cc1	none
Cc1nc(-c2ccccc2)sc1C(N)=O	none
COc1ccc(-c2nsc(SCC(=O)Nc3cc(C)on3)n2)cc1	HIV RNase H inh-1 84 | HIV RNase H inh-2 61
COc1ccc(C2C(C#N)=C(C)NC3=C2C(=O)CC(C)(C)C3)c(OC)c1 (stereo not given)	none
Cc1cc2c(c(=O)o1)C(C13C=CC(CC1)C3)C(C#N)=C(N)O2 (stereo not given)	none
CC(=Nc1ccccc1)Nc1ccccc1	none
O=C(NCCCn1ccnc1)Nc1cccc(Cl)c1	none
CCOC(=O)c1c(C)[nH]sc1=S	none
Cc1[nH]c2ccccc2c1C(O)CN1CCN(c2cccc(C(F)(F)F)c2)CC1 (stereo not given)	none
CCOC(=O)c1c(N)sn(-c2ccccc2C)c1=S	HIV RNase H inh-1 92 | HIV RNase H inh-2 71
CCC1CCCCN1S(=O)(=O)c1ccc(S(=O)(=O)N2CCN(S(=O)(=O)CC)CC2)cc1 (stereo not given)	HIV RNase H inh-1 51 | HIV RNase H inh-2 57
O=C(c1cc(-c2ccco2)on1)N1CCN(c2ccccc2)CC1	none
Cc1ccc(C2C3=C(CC(C)(C)CC3=O)N(CCN3CCOCC3)C3=C2C(=O)CC(C)(C)C3)cc1	none
Cc1ccc(NCN2C(=O)C3C4C=CC(C4)C3C2=O)cc1 (stereo not given)	none
O=c1c2cc3c(cc2[nH]c(=S)n1Cc1ccco1)OCO3	none
CCNC(=O)C1CC(=O)N(c2ccc(Br)cc2)C1 (stereo not given)	none
c1cc2c(cc1C1CCCN1)OCCCO2 (stereo not given)	none
O=C(O)c1cccc(N2CCCC2)c1	none
Cn1c(SCC(=O)NCc2ccco2)nc2ccccc2c1=O	none
Cc1nc2ccccc2c(=O)n1NC(=O)COc1ccccc1	none
COC(=O)c1ccc(N2C(=O)CC(NCc3ccccc3)C2=O)cc1 (stereo not given)	none
COc1ccc(N2C(=O)C(Cl)=C(N3CCCC3)C2=O)cc1	HIV RNase H inh-1 52.3 | HIV RNase H inh-2 inactive
Clc1ccc(-c2nn3c(-c4ccccc4)nnc3s2)cc1	none
O=C(CN1C(=O)c2ccccc2S1(=O)=O)N1CCc2ccccc2C1	none
Cc1ccc(-n2c(N)c(C(N)=O)sc2=S)cc1	HIV RNase H inh-1 95 | HIV RNase H inh-2 64
COc1ccccc1-n1nnnc1SCc1cc2c(cc1Br)OCO2	none
COc1ccc(N2CCN(S(=O)(=O)c3cccs3)CC2)cc1	none
C/C(Cl)=C/Cn1c(SCc2ccc(Cl)cc2)nc2c1c(=O)[nH]c(=O)n2C	none
COc1cc2c(cc1OC)CN(S(=O)(=O)c1ccc3c(c1)OCCO3)CC2	none
Nc1c(C(=O)NCC2CCCO2)sc(=S)n1-c1ccccc1 (stereo not given)	HIV RNase H inh-1 84 | HIV RNase H inh-2 inconclusive
